Measured values from PubChem BioAssay.
“And” between values parts separate entries of the source, which are not always exact repeats. Identical values can stand only once. The source made the active and inactive calls. Cut-off read from the data, not from the text of the source, unless noted: active = inhibition above about 80%; inactive = the rest.

Columns and labels:
[1] = target: 6-phosphogluconate dehydrogenase, decarboxylating (Homo sapiens) (UniProt P52209); assay: inhibition of human phosphogluconate dehydrogenase – biochemical, recombinant enzyme, NADPH absorbance, primary screen (AID 1159550;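 active = at least 20% inhibition of 6-phosphogluconate dehydrogenase activity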); settings: recombinant 6PGD, NADPH absorbance 341 nm; at 10 µM; stronger effect = higher value
Chain of 6-phosphogluconate dehydrogenase, decarboxylating (Homo sapiens) (P52209 whole entry, looked up): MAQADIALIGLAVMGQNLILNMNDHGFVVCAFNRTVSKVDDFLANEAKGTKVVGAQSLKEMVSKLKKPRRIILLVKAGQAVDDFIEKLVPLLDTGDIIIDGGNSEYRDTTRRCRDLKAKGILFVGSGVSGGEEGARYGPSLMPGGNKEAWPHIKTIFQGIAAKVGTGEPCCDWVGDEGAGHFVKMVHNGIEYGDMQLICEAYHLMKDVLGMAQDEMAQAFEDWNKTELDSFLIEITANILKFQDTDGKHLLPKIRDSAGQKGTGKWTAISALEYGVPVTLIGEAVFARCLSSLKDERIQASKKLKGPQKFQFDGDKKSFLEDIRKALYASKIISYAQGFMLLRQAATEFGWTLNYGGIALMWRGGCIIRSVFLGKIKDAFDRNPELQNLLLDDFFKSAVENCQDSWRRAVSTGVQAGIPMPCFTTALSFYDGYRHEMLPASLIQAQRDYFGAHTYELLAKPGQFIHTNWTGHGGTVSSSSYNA

[2] = viability loss with induced miR-34 in A549 – imaging, A549 dox-inducible miR-34, nuclei and caspase counts, primary screen (AID 1347080;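 active = compounds whose cell count with miR-34 switched on is under 0.7 times the count with it off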); settings: A549 miR-34 inducible, Hoechst nuclei count, 48 h
[3] = MELAS cybrid and Rieske KO viability enhancers – cell-based, MELAS cybrids, Rieske KO mouse fibroblasts, CellTiter-Glo, primary screen (AID 1508586;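 active = mean z-score across replicates of 1.96 or higher in either the MELAS or the Rieske mutant cell line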;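 note: z relative to plate mean and SD of compound and empty wells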); settings: low glucose
[4] = galactose survival enhancers in mitochondrial complex I cybrids – cell-based, galactose medium, ATP luminescence, primary screen (AID 1645843;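 active = z-score of at least 1.8 in each of two replicates, scored against plate mean and spread of sample wells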;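 note: positive z means more ATP and so rescue of galactose-driven cybrid death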); settings: complex I mutant cybrid cells, 72 h, stronger effect = higher value
[5] = growth inhibition, single agent or in combination, cell-based, chromothripsis tumors, cisplatin or BGB combos (AID 1671449); settings: LFS_MB_P medulloblastoma cells;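 note: cells exposed for 96 hours; 0% = vehicle DMSO and 100% = killing by high DMSO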
[6] = growth inhibition, single agent and combos, cell-based, chromothripsis tumors, cisplatin or BGB combos (AID 1671450); settings: HDN33 neuroblastoma cells, stronger effect = higher value;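 note: cells exposed to compound for four days; 0% = vehicle DMSO and 100% = cell killing by high DMSO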
[7] = growth inhibition, single agents and combos, ICB984, cell-based, cisplatin or BGB combos, synergistic combos for chromothripsis tumors (AID 1671451; call rule not given here;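 note: cells exposed for 96 hours before readout; 0% = vehicle DMSO and 100% = killing by high DMSO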); settings: ICB984 medulloblastoma cells, drug combinations, stronger effect = higher value
[8] = growth inhibition, single agents and combos, LFS_MB_1R, cell-based, cisplatin or BGB combos, synergistic combos for chromothripsis tumors (AID 1671452); settings: LFS_MB_1R medulloblastoma cells, stronger effect = higher value;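 note: cells exposed for 96 hours before readout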
[9] = growth inhibition, single agents and combos, HTB85, cell-based, BGB or cisplatin IC20 combos, synergistic combos for chromothripsis tumors (AID 1671453); settings: HTB85 osteosarcoma cells, drug combinations, stronger effect = higher value;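 note: cells exposed for 96 hours before readout; 0% = vehicle DMSO and 100% = high DMSO killing control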
[10] = growth inhibition, single agents and combos, CRL2098, cell-based, BGB or cisplatin IC20 combos, synergistic combos for chromothripsis tumors (AID 1671454); settings: CRL2098 osteosarcoma cells, drug combinations, stronger effect = higher value;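 note: cells exposed for 96 h before readout; 0% = vehicle DMSO and 100% = killing by high DMSO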
[11] = growth inhibition, single agents and combos, HD-MB03, cell-based, BGB or cisplatin IC20 combos, synergistic combos for chromothripsis tumors (AID 1671455; in the data active = inhibition above about 83%;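 note: 0% = vehicle DMSO and 100% = high DMSO as cytotoxic control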); settings: HD-MB03 medulloblastoma cells, stronger effect = higher value
[12] = growth inhibition, single agents and combos, UWB1.289, cell-based, BGB or cisplatin combos, synergistic combos for chromothripsis tumors (AID 1671456); settings: UWB1.289 ovarian carcinoma cells, stronger effect = higher value;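 note: cells exposed to compound for four days; 0% = vehicle DMSO and 100% = killing by high DMSO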
[13] = growth inhibition, single agents and combos, LFS_MB_2R, cell-based, cisplatin combos, synergistic combos for chromothripsis tumors (AID 1671457); settings: LFS_MB_2R medulloblastoma cells, stronger effect = higher value;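 note: cells exposed to compound for four days before readout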
[14] = growth inhibition, MDA-MB-436, cell-based, BGB or cisplatin combos, synergistic combos for chromothripsis tumors (AID 1671458; call rule not given here;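 note: cells exposed for 96 hours; 0% = vehicle DMSO and 100% = killing by high DMSO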); settings: MDA-MB-436 breast carcinoma growth inhibition, drug combinations, stronger effect = higher value
[15] = UWB1.289_BRCA1 ovarian cancer growth, cell-based, BGB or cisplatin combinations (AID 1671459); settings: UWB1.289 BRCA1 ovarian carcinoma, drug combinations, stronger effect = higher value
[16] = drug combination toxicity in non-malignant astrocytes – cell-based, BGB or cisplatin IC20 combos, cytotoxicity control for chromothriptic childhood tumor combination screen (AID 1671460); settings: Human astrocytes, viability inhibition, drug combinations, at 0.5 µM, stronger effect = higher value;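 note: cells exposed to compounds for 96 hours before viability readout; 0% = vehicle and 100% = killing control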
[17] = BT084 cell growth, single and combined drugs, ICGC_MB145, cisplatin and BGB IC40 combos (AID 1671461); settings: BT084 medulloblastoma cells, drug combinations, stronger effect = higher value;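 note: cells exposed to drugs for 96 hours; 0% = vehicle DMSO and 100% = high DMSO full killing control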
[18] = RCMB18 cell growth, single agent and combined, cisplatin and BGB IC40 combos (AID 1671462); settings: RCMB18 medulloblastoma cells, stronger effect = higher value;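 note: cells exposed to compound for four days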
[19] = CRL1545 cell growth, single agent and combined, cisplatin and BGB IC20 combos (AID 1671464); settings: CRL1545 osteosarcoma cells, stronger effect = higher value;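 note: cells exposed to compound for 96 hours before readout; 0% = vehicle DMSO and 100% = high DMSO killing control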
[20] = measured here: combination with BGB IC40, at 0.05 µM
[21] = measured here: with BGB IC20 combination, at 0.5 µM
[22] = measured here: with cisplatin IC20 combination, at 0.5 µM
[23] = measured here: combination with cisplatin, at 0.5 µM
[24] = measured here: combination with cisplatin, at 5 µM

## COC1C(OC(N)=O)C(O)C(Oc2ccc3c(O)c(NC(=O)c4ccc(O)c(CC=C(C)C)c4)c(=O)oc3c2C)OC1(C)C (stereo unspecified)
[1]
  inhibition: -15.7% (inactive)
[2]; stronger effect = lower value, cell number ratio, induced over uninduced
  fold change: 0.913 (inactive) and 0.926 (inactive)
[2]; measured here: relative caspase fold change +Dox/-Dox
  fold change: 2.12 and 1.18
[2]; measured here: total cells with miR-34 induction, stronger effect = lower value
  cell count: 9290 and 8980
[2]; measured here: total cells without miR-34 induction
  cell count: 10200 and 9700
[3]; MELAS cybrid survival, CellTiter-Glo 48 h, stronger effect = higher value
  z-score: -0.751 (inactive) and -0.28 (inactive)
[3]; Rieske KO mouse fibroblast survival, CellTiter-Glo 72 h
  z-score: -1.31 and -0.896
[4]
  z-score: 0.215 (inactive)
[5]; at 0.5 µM, stronger effect = higher value
  inhibition: -3.51% (inactive)
[5]; measured here: combination with BGB IC20, at 0.005 µM
  inhibition: -14%
[5]; measured here: combination with BGB IC40, at 0.005 µM
  inhibition: -18.4%
[5]; [20]
  inhibition: -8.09%
[5]; measured here: combination with cisplatin, at 0.5 µM, stronger effect = higher value
  inhibition: -1.03%
[5]; measured here: combination with cisplatin, at 5 µM, stronger effect = higher value
  inhibition: -41%
[6]; BGB combo, at 5 µM
  inhibition: -12%
[6]; at 0.5 µM
  inhibition: -8.11% (inactive)
[6]; cisplatin combo, at 5 µM
  inhibition: 0.721%
[6]; [21]
  inhibition: 3.35%
[6]; [22]
  inhibition: 2.19%
[6]; single agent, at 5 µM
  inhibition: -35.9%
[7]; BGB IC20 combo, at 0.005 µM
  inhibition: -23.7%
[7]; BGB IC40 combo, at 0.005 µM
  inhibition: -54.1%
[7]; BGB IC40 combo, at 0.05 µM
  inhibition: -30.8%
[7]; at 0.5 µM
  inhibition: -1.24% (inactive)
[7]; cisplatin combo, at 0.05 µM
  inhibition: -30.8%
[7]; cisplatin combo, at 0.5 µM
  inhibition: -1.05%
[7]; cisplatin combo, at 5 µM
  inhibition: -22.8%
[7]; measured here: 5 uM single agent, at 5 µM
  inhibition: -16.3%
[8]; at 0.5 µM
  inhibition: -15% (inactive)
[8]; [20]
  inhibition: -15.8%
[8]; [23]
  inhibition: 17.7%
[8]; [24]
  inhibition: -65.5%
[9]; at 0.5 µM
  inhibition: -17.6% (inactive)
[9]; measured here: with BGB IC20, at 0.5 µM
  inhibition: -24%
[9]; measured here: with BGB IC20, at 5 µM
  inhibition: 20.3%
[9]; measured here: with cisplatin IC20, at 0.5 µM
  inhibition: -30.3%
[9]; measured here: with cisplatin IC20, at 5 µM
  inhibition: -20.2%
[9]; single agent, at 5 µM
  inhibition: -19%
[10]; at 0.5 µM
  inhibition: -21.7% (inactive)
[10]; measured here: combination with BGB at IC20, at 0.5 µM
  inhibition: -45.3%
[10]; measured here: combination with cisplatin at IC20, at 0.5 µM
  inhibition: -25.6%
[11]; at 0.5 µM
  inhibition: -9.35% (inactive)
[11]; measured here: combo with BGB at IC20, at 0.5 µM
  inhibition: -5.37%
[11]; measured here: combo with cisplatin at IC20, at 0.5 µM
  inhibition: -13.3%
[12]; at 0.5 µM
  inhibition: -6.21% (inactive)
[12]; measured here: inhibition with BGB combination, at 0.05 µM
  inhibition: -33.1%
[12]; measured here: inhibition with cisplatin combination, at 0.05 µM
  inhibition: -19.6%
[13]; at 0.5 µM
  inhibition: -20.5% (inactive)
[13]; [23]
  inhibition: -9.82%
[13]; [24]
  inhibition: -11.7%
[14]; at 0.5 µM
  inhibition: -31.4% (inactive)
[14]; measured here: BGB combination, at 0.5 µM
  inhibition: -38.4%
[14]; measured here: BGB combination, at 5 µM
  inhibition: -32.4%
[14]; measured here: cisplatin combination, at 0.5 µM
  inhibition: -35.8%
[14]; measured here: cisplatin combination, at 5 µM
  inhibition: -21%
[15]; BGB combination, concentration series, at 5 µM
  inhibition: -28.9%
[15]; at 0.5 µM
  inhibition: -15.6% (inactive)
[15]; cisplatin combination, concentration series, at 5 µM
  inhibition: -9.79%
[16]
  inhibition: -3.92% (inactive)
[16]; measured here: combo with BGB IC20
  inhibition: 3.16%
[16]; measured here: combo with cisplatin IC20
  inhibition: -8.92%
[17]; at 0.5 µM
  inhibition: -4.18% (inactive)
[17]; cisplatin combination, at 0.5 µM
  inhibition: 1.57%
[17]; cisplatin combination, at 5 µM
  inhibition: -32.1%
[17]; measured here: BGB IC40 combination 0.05 uM, at 0.05 µM
  inhibition: 37.7%
[17]; single agent, at 5 µM
  inhibition: -18.6%
[18]; at 0.5 µM
  inhibition: -22.3% (inactive)
[18]; cisplatin combo, at 5 µM
  inhibition: 18.1%
[18]; measured here: BGB IC40 combination, at 0.05 µM
  inhibition: -10.1%
[18]; [23]
  inhibition: -16.8%
[18]; single agent, at 5 µM
  inhibition: -14.1%
[19]; at 0.5 µM
  inhibition: -43.4% (inactive)
[19]; [21]
  inhibition: -36.9%
[19]; [22]
  inhibition: -46.6%
[19]; single agent, at 0.05 µM
  inhibition: -14.9%
[19]; single agent, at 5 µM
  inhibition: 4.54%
